Compound activity deposited in PubChem by National Center for Advancing Translational Sciences (NCATS).
The list is not random: actives were taken first. Their share in the collection is about 6%.
D1 agonist: human D1 receptor agonism; P21728; HEK293 T-REx D1 cells, calcium flux, agonist mode; activation, % at 2 µM; actives 1% (n = 360,000); in the data active means activation above about 30%; further: 0% is about no effect
Target sequence (P21728 whole entry, looked up): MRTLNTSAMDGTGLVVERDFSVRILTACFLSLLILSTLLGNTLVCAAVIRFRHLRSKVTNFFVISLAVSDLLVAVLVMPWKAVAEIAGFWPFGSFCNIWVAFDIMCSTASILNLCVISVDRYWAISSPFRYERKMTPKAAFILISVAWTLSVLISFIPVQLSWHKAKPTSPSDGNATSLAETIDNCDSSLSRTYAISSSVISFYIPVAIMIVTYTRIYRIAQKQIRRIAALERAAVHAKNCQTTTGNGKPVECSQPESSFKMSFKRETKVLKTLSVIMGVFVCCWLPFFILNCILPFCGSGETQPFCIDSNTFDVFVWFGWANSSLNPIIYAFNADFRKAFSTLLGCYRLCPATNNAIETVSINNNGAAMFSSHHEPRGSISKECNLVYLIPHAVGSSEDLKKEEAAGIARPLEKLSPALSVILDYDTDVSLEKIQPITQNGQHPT
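Agonism was scored from calcium flux recorded over 180 s (1 read/s) after pintool compound addition, following a 10-cycle baseline. Cells were inducible force-coupled HEK293 TREx D1, plated overnight at 30 C and loaded with no-wash calcium dye.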
DRD3 antagonist: blocks the human D3 dopamine receptor. P35462. actives 2.5% (n = 360,000). max response, negative = inhibition, %. D3R cells, DiscoveRx beta-arrestin luminescence, antagonist mode; active compounds read low; in the data active means max response below about -50%; inconclusive means no clear call, values can overlap the other calls; further: on the % scale 0 is the no-effect control and ±100 the full control effect
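Cells plated overnight at 1500 cells/well, then exposed to library compounds with dopamine controls for 90 minutes at 37 degrees C. DiscoveRx reagent added for 30–60 minutes at room temperature; luminescence read, quantitative HTS format.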
D1 antagonist: antagonists of human D1 dopamine receptor | P21728 | HEK293 TREx D1 cells, calcium flux, dopamine EC80; active compounds read low | activity change, negative = inhibition, % at 10 µM | actives 3.2% (n = 360,000); in the data active means activity change below about -30%; further: on the % scale 0 is the no-effect control and ±100 the full control effect
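Allosteric or orthosteric antagonism assessed as attenuation of the calcium response to EC80 dopamine, added 180 s after compound, in induced HEK293 Trex D1 cells loaded with no-wash calcium dye.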
DRD3 agonist: activates the human D3 dopamine receptor | D3R DiscoveRx beta-arrestin cells, luminescence, 90 min | max activation, % | actives 0.58% (n = 410,000); in the data active means max activation above about 30%; further: 0% is about no effect
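Agonist mode: compounds and dopamine controls were applied to plated cells for 90 min at 37 degrees C after an overnight attachment at 1500 cells/well. Luminescent read-out followed 30 - 60 minutes at room temperature with DiscoveRx detection reagent.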
D1 potentiator: enhances dopamine response at the human D1 receptor | P21728 | HEK293 TREx D1 cells, calcium flux, dopamine EC20 potentiation | potentiation, % at 10 µM | actives 0.036% (n = 360,000) | AID 504651; in the data active means potentiation above about 30%; further: 0% is about no effect
An asterisk follows results filed as active; ? = inconclusive; · = no result shown; ! = not confirmed by another sample.

SMILES | D1 agonist | DRD3 antagonist | D1 antagonist | DRD3 agonist | D1 potentiator
O=C(NCc1ccc(F)cc1)C(c1ccco1)N(C(=O)c1csnn1)c1ccccc1 (stereo not given) | 9.8 | 7.1 | -3.7 | 49.0* | ·
O=c1c2cc3c(cc2nc2sc(Nc4cccc([N+](=O)[O-])c4)nn12)OCO3 | 2.2 | · | 26.4 | -9.7 | -4.0
CCOC(=O)/C(C#N)=C(C)/C=C1\Sc2ccccc2N1CC | 44.8* | 109.0 | 10.3 | 6.4 | -6.5
COc1ccc(NC(=S)NC(=O)Cc2ccccc2)c(OC)c1 | 16.3 | -18.3 | 11.0 | 11.0 | 3.0
COc1ccccc1N1CCN(CC(=O)Nc2cccc(F)c2)CC1 | 0.2 | 0.0 | -6.8 | -25.4 | -0.2
COCC(=O)N(C)CC1CCCN(CCc2ccccc2OC)C1 (stereo not given) | 2.3 | -64.1* | -7.5 | -11.9 | -5.8
CCCNC(=O)C1(C)CCN(C(=O)c2cccc(Cl)c2)C1 (stereo not given) | · | 2.4 | · | 7.3 | ·
CSc1ccccc1OCc1cc(C(=O)N2CCc3c(Cl)cccc3C2)no1 | 10.4 | 8.6 | 11.0 | 32.2* | -5.4
Cn1nnc2cc(C(=O)NCc3ccc4c(c3)OCO4)ccc21 | 2.0 | 9.7 | -1.3 | -0.9 | -1.6
Cc1c(C2(O)CCCCC2)[nH]c2ccc(C(F)(F)F)cc12 | · | 0.3 | · | 14.3 | ·
CCc1ccccc1NC(=S)N(Cc1cccc(C)c1)c1cccnc1 | 4.6 | -3.1 | 13.5 | 5.0 | 1.1
CC(C)(CNC(=O)c1cccs1)N1CCOCC1 | 0.7 | -1.9 | 17.7 | -2.8 | -2.7
COc1ccc(N/C(=N\c2nc(C)cc(C)n2)NC(=O)C(C)C)cc1OC | -1.6 | -65.2* | 1.9 | -0.6 | 5.2
COc1cccc(C(NC(C)=O)c2nc(-c3cnn(C)c3)cs2)c1 (stereo not given) | · | 20.8 | · | 8.1 | ·
COC(=O)C1=C(C)N(Cc2ccccc2)C(=NCC2CC2)N[C@H]1c1ccccc1 | 1.0 | -26.9 | -7.1 | -15.8 | 1.9
COc1cccc(CNS(=O)(=O)c2cc3c(cc2C)NC(=O)CO3)c1 | 5.7 | 15.7 | -32.4* | 2.8 | -9.8
COc1cc(/C=C2\SC(=O)N(CC(=O)Nc3ccccc3F)C2=O)cc(Cl)c1O | 130.5* | 153.9 | 18.8 | 58.5* | -4.8
COc1ccc(NS(=O)(=O)c2ccc(C)c(C(=O)NCc3ccccc3CN3CCCC3)c2)cc1 | · | -17.3 | · | -3.1 | ·
Nc1c(C(=O)C2CC2)sc2nc(-c3ccccc3)cc(C(F)(F)F)c12 | 66.5* | -5.2 | 20.8 | -5.0 | -3.5
O=C(c1cccnc1)N1CCN(Cc2cccc(Br)c2)CC1 | 3.4 | -27.0 | -2.2 | -20.4 | 2.9
Clc1ccc(C(c2ccccc2)N2CCN(c3ccccn3)CC2)cc1 (stereo not given) | 2.6 | 13.3 | -3.0 | -6.5 | 2.1
CCn1c(/C=C/c2c(C)n(CC)c3ccccc23)nc2ccccc2c1=O | 5.0 | 57.1 | 6.4 | 35.3* | -3.4
CC(C)CCn1c(SCc2ccc(F)cc2Cl)nc2ccsc2c1=O | 3.0 | · | 17.1 | 9.8 | -2.2
CC(=O)Oc1ccc(-c2cccc(C(=O)OCC(=O)N(C)c3ccccc3)c2)cc1 | 4.9 | 3.2 | -84.1* | -2.6 | -4.0
Cc1nc2ccccc2n1CCc1nc2c3ccccc3nc(SCc3cccc(F)c3)n2n1 | 3.7 | · | 3.0 | 5.3 | -1.0
SMILES | D1 agonist | DRD3 antagonist | D1 antagonist | DRD3 agonist | D1 potentiator
COC(=O)c1cc(-c2cc(OC)ccc2OC)nc2c1c(=O)n(C)c(=O)n2Cc1ccccc1 | 2.3 | -78.9* | -1.7 | -28.7 | 4.0
O=C(c1cccc(N2CCCC2=O)c1)N1CCN(c2cccc(Cl)c2)CC1 | 17.1 | -8.4 | -57.4* | -6.1 | -6.8
CCn1c(CCl)nc2cc(S(=O)(=O)N3CCOCC3)ccc21 | · | -8.2 | · | -3.7 | ·
CCOC(=O)c1sc(NC(=O)c2ccc(C)s2)cc1C | -0.8 | -28.9 | 25.0 | -4.3 | -6.3
COc1ccccc1NC(=O)CSc1nc2c(oc3ccccc32)c(=O)n1-c1ccccc1F | 5.2 | · | 8.3 | 9.1 | 2.0
CCN1CCN(Cc2ccc(NC(=O)Nc3ccccc3OC)cc2)CC1 | -2.5 | -72.4* | -1.9 | -23.5 | -6.7
Cc1nn(C(C)C(=O)NCC2CCCO2)c(=O)c2cc3occc3n12 (stereo not given) | 0.2 | 7.8 | -32.9* | 4.3 | -8.8
Cc1ccc(N2CCN(S(=O)(=O)N3CCOCC3)CC2)cc1C | 0.9 | -15.9 | -31.3* | -5.6 | 2.5
COc1ccc(Nc2nc(N)nc(CN(C)C3CCCCC3)n2)cc1 | 1.0 | -15.2 | -34.0* | 11.0 | -4.8
CC(C)(C)OC(=O)N1CCCN(C(c2cc3ccccc3o2)c2nnnn2C(C)(C)C)CC1 (stereo not given) | · | 2.0 | · | 5.8 | ·
CCn1c(=O)cc(SCC(=O)NCc2cccnc2)c2ccccc21 | 3.5 | -16.6 | -39.5* | 12.4 | -7.0
Cc1nc(Nc2ccc(Cl)c(Cl)c2)sc1C(=O)Nc1ccccc1 | 6.3 | 4.2 | -51.6* | 4.4 | -8.0
Cc1cc2[nH]c(=O)c(=O)[nH]c2cc1S(=O)(=O)N1CCN(c2cccc(C(F)(F)F)c2)CC1 | 1.5 | -6.3 | -62.2*! | 2.7 | -8.7
COc1ccc(C2=NO[C@@H]3C(=O)N(c4ccc5c(c4)OCCO5)C(=O)[C@H]23)cc1OC | 8.9 | -17.1 | -8.5 | -8.4 | -4.8
CC(CN1CCN(CCOCCO)CC1)CN1c2ccccc2Sc2ccc(Cl)cc21 (stereo not given) | · | -116.9* | · | -7.4 | ·
CC1Cc2ccccc2N1CC(=O)NCc1ccc2c(c1)OCO2 (stereo not given) | 1.5 | -19.8 | 3.3 | 2.8 | -4.3
O=C(CSc1nc2ccccc2nc1Cc1ccc(Cl)cc1)N1CCN(c2ccccc2F)CC1 | 3.7 | · | 4.8 | 37.0* | -0.7
Cc1cc(C)c(NC(=O)CSc2nccn2-c2cccc(Cl)c2)c(C)c1 | 1.6 | · | 25.9 | -2.1 | 3.1
Cc1c(NC(=O)C(C)Sc2nc(N)cc(=O)[nH]2)c(=O)n(-c2ccccc2)n1C (stereo not given) | 0.7 | 3.9 | -6.1 | 9.3 | -2.4
COC(=O)C1=C(C)N(Cc2ccccc2)C(=NCC(C)C)N[C@H]1c1cccc(F)c1 | 81.5* | -29.0 | -40.8* | -21.1 | -5.3
CCCCN(C)CCNC(=O)c1cc2c(-c3ccccc3F)nn(C)c2s1 | 2.4 | -94.8* | -7.3 | -38.3 | 2.0
O=C(N/N=C/c1ccc(Cl)c([N+](=O)[O-])c1)c1cc(-c2ccc3c4c(cccc24)CC3)n[nH]1 | 1.7 | -58.4* | -1.0 | -14.8 | -8.4
Cc1cccc(C)c1NC(=O)CN1CCC(Cc2ccccc2)CC1 | · | -69.3* | · | -8.6 | ·
O=C(Cc1cccs1)Nc1cccc(-c2nc3cc4ccccc4cc3[nH]2)c1 | 0.1 | 11.2 | -38.4* | 14.1 | -5.5
CC(C)c1ccc(Nc2n[nH]c(=S)s2)cc1 | · | 0.0 | · | 5.4 | ·
COc1ccccc1N1CCN(CCC(=O)Nc2ccc(F)cc2)CC1 | -0.5 | -98.3* | 0.0 | -17.6 | -12.8
COc1ccc(C2=NNC(c3cccs3)=Nc3ccc(OC)cc32)cc1 | -0.5 | 10.7 | -38.6* | -2.5 | 0.7
